From ChEMBL document CHEMBL3988442, “University of Dundee, Small-Polar-MMV Screening Library” (2021)

How the values were obtained:
Format in all cases: functional
Parameters in all cases: scale not given: direction of the effect not stated beside the values
Settings in all cases: 30 µM
[1] = target: T1, Aspartate--tRNA(Asp/Asn) ligase (Mycobacterium tuberculosis (strain ATCC 25618 / H37Rv)) (UniProt P9WFW3); test: Assay for Asp RNA synthetase-1 from Mycobacterium tuberculosis; also: in the data most compounds retested in dose-response had high values
T1 sequence (whole entry): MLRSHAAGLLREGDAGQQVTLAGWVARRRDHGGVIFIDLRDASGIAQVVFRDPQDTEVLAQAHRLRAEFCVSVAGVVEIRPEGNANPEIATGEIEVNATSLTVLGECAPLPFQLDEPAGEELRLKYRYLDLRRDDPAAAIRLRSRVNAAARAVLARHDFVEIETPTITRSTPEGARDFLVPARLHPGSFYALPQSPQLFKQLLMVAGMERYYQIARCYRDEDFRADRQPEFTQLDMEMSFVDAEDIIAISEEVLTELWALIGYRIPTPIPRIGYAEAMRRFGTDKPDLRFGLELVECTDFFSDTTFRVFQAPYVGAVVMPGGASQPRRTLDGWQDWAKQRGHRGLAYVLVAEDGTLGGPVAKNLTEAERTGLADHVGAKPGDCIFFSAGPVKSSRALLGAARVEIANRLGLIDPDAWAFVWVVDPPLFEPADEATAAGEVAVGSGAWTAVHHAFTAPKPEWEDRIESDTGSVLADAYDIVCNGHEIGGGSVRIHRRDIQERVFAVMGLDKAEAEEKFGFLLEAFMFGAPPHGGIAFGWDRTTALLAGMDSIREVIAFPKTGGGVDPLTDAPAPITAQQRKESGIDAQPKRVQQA

[2] = target: Shiga toxin 2 (Escherichia coli O157:H7) (UniProt P09385+P09386); test: E. coli 0.157:H7 Shiga Toxin SOP - stx2 screening assay
[3] = target: AMP-activated protein kinase, AMPK (Homo sapiens) (UniProt P54646+O43741+P54619+Q9UGJ0+Q9Y478+Q13131+Q9UGI9); test: AMP-dependent Kinase enzyme assay. An in vitro enzyme assay that detects ADP turnover that is directly proportional to AMPK activity. This uses naive AMPK that is activated during the assay with MK-8722

SMILES | Percent Effect [1] [%] | Percent Effect [2] [%] | Percent Effect [3] [%]
Cc1nn(CC(=O)N2CCN(c3ccccc3F)CC2)c(C)c1Cl | 8.8 | -39.1 | –
CC(=O)c1cccc(S(=O)(=O)N2CSCC2C(=O)NCC(F)(F)F)c1 (stereo not given) | -1.82 | -13.6 | –
O=C(NC1CC1)[C@H]1CN(Cc2ccccc2)C[C@@H]1C(=O)c1ccccc1 | – | – | 12.8
CCc1nc2n(n1)CC(NCc1nc(C)ccc1O)CC2 (stereo not given) | -1.83 | 11.7 | –
O=C(NCCO)C1(Cc2cc(-c3ccc(F)cc3F)no2)CCOCC1 | 2.58 | 1.08 | –
Cn1cc(C2=CCN(CCCC(=O)Nc3ccc(C#N)cc3)CC2)cn1 | – | – | 7.78
CCn1c(Cn2cncn2)nnc1C1CCN(Cc2ccncc2)CC1 | 4.98 | 0.0626 | –
O=C(c1ccnc(-n2cnnc2)c1)N1CCCC2(CCNC2)C1 (stereo not given) | – | – | -3.71
COc1ccnc(N2CCN(C(=O)Cc3ccc(C#N)cc3)CC2)n1 | 4.99 | 8.53 | –
O=C(c1cc2ccccc2[nH]c1=O)N1CCC2(CCCNC2)C1 (stereo not given) | – | – | 16.8
COc1ccc(C)cc1CNCc1ccc(-n2nc(C)cc2C)nc1 | -2.68 | 26.6 | –
CN(C)S(=O)(=O)N1CC[C@]2(C[C@H](Oc3ncccc3F)CO2)C1 | 2.03 | 2.42 | –
CN(C)c1cncc(C2CCN(CCO)CC2)n1 | -2.69 | -4.99 | –
O=C(c1ccc(O)cc1)N1CCN(C(=O)c2ccc3c(c2)COC3)CC1 | -1.8 | -20 | –
Cc1cn2c(n1)CCC(NC(=O)CCn1cncn1)C2 (stereo not given) | -0.674 | 21.7 | –
O=C1CC2(CCN(Cc3ccc(Cl)s3)C2)C(=O)N1 (stereo not given) | – | – | 12.7
O=C(NCC1CC1)C1=NOC2(CCN(S(=O)(=O)c3cccs3)C2)C1 (stereo not given) | 2.15 | -4.25 | –
Cc1ccc(F)c(OC2(C(=O)O)CCN(C(=O)N3CCCC3)CC2)c1 | -1.17 | -2.51 | –
O=C(C1CCOCC1)N1C[C@H]2CC[C@@H]1CN(Cc1ccncc1)C2 | – | – | 0.59
Cc1cc(C)c(CNC(=O)NCC(O)c2cccc(F)c2)c(=O)[nH]1 (stereo not given) | 2.36 | 28.2 | –
c1ccc2oc(N3CCCCC3Cn3cncn3)nc2c1 (stereo not given) | -2.88 | -18.7 | –
CCCc1n[nH]c(C2CN(CCNS(=O)(=O)CC)CCO2)n1 (stereo not given) | 2.63 | -17 | –
O=S(=O)(C1CC1)N1CCO[C@H]2[C@H](OCCN3CCCC3)CC[C@@H]21 | 2.59 | -32.7 | –
CN1CCOC(CNCc2coc(-c3ccccc3)n2)C1 (stereo not given) | -1.77 | -3.88 | –
Cc1nc(C)n(CC2CCCN2Cc2nc3ccccc3nc2C)n1 (stereo not given) | -11.8 | -7.98 | –
CC1CN(C(=O)NCCCn2cncn2)CCO1 (stereo not given) | -7.24 | 31.5 | –
CCn1c(N)nc2cc(C(=O)NCCc3sccc3C)cnc21 | 2.47 | -89 | –
NC(=O)c1cc(C2CCCN(C(=O)CCc3ccsc3)C2)n[nH]1 (stereo not given) | -5.77 | 21.2 | –
